MITF inh = inhibitors of human MITF; O75030; 0.91% of 650,000 active; inhibition, % at 2.6 µM; AlphaScreen MITF homodimerization, bead proximity signal; in the data active = inhibition above about 50%;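 note: 0% = vehicle wells with protein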
GPR151 ag = human GPR151 activation; PathHunter beta-arrestin GPR151 cells, luminescence; activation, % at 11.2 µM; Q8TDV0; AID 1508602; 1% of 650,000 active; in the data active = activation above about 4.9%;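 note: 0% = median of compound wells and 100% = cells with positive control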
TEAD-YAP inh = TEAD-YAP interaction inhibition | HEK-TIYL cells, TEAD-Gal4/YAP UAS-luciferase luminescence | AID 1259422 | 1.4% of 640,000 active | inhibition, % at 9.12 µM; in the data active = inhibition above about 32%;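 note: 0% = median of test compound wells and 100% = reference inhibitor wells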
FBW7 act = activators of human E3 ligase FBW7 | Q969H0 | AlphaScreen FBW7–phospho-cyclin E peptide binding, activator screen | normalized activity (activation), % at 26.1 µM | 0.13% of 650,000 active; in the data active = normalized activity above about 1.9%;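 note: purified mutant Fbw7 with reduced substrate affinity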
GPR151 confirm = human GPR151 activation, confirmation screen | shares compounds with GPR151 ag | GPR151 PathHunter beta-arrestin cells, luminescence, 90 min; % of EA-reagent control over plate median | activation, % at 11.2 µM | 6,700 tested, under 10 active | AID 1508609;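 active = mean percent activation across replicates above the confirmation screen cutoff of 4.91%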
GPR119 counter = counter-screen for GPR151 activators: effect on human GPR119. activation, % at 11.2 µM. shares compounds with GPR151 ag. GPR119 PathHunter beta-arrestin cells, luminescence, 90 min; 0 = compound-well median, 100 = enzyme-acceptor control. 0.3% of 6,700 active;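 active = mean percent activation in the counterscreen above 29.09%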;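 note: counterscreen on off-target GPR119 to flag nonselective hits from the GPR151 activator screen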
Active calls of the source: *; . = no result shown. In the library only some 3.4% were active in any assay of this set; here they are far more common.

SMILES	MITF inh	GPR151 ag	TEAD-YAP inh	FBW7 act	GPR151 confirm	GPR119 counter
CCNC(=S)N1CCN(Cc2ccc(F)cc2)CC1	13	6.6*	-2	0	0	-10
CCOc1ccc(NC(=O)C(=O)NN=C(C)C)cc1	12	0	-8	1	.	.
COCCN1C(=O)/C(=C/c2cc(Br)ccc2OCC(=O)O)SC1=S	14	1	-5	0	.	.
c1ccc(-c2noc(-c3cccc4ccccc34)n2)nc1	11	-5	29	0	.	.
Cc1nn(C)c(C)c1S(=O)(=O)N1CCN(c2cccc(Cl)c2)CC1	-30	-1	10	0	.	.
CC(C(=O)OCC(=O)c1ccc(Br)cc1)N1C(=O)C2C3CCC(C3)C2C1=O (configuration not stated)	4	-2	-16	0	.	.
CCOc1ccccc1N1CCN(Cc2cccc(OC)c2O)CC1	17	0	8	0	.	.
CCOc1cccc(/C=C2/SC(=S)N(CCC(=O)O)C2=O)c1	1	4.9*	8	0	0	-7
CN(C)c1ccc(/C=C(/NC(=O)c2ccccc2Cl)C(=O)O)cc1	-16	-2	-18	0	.	.
C/C(N)=C(/C#N)C(=O)COC(=O)c1ccc(COc2ccc3c(C)cc(=O)oc3c2)cc1	7	5.3*	6	0	0	0
O=C(Nc1ccccc1C(=O)NC1CCCCC1)c1cccc(S(=O)(=O)NC2CCCCC2)c1	15	0	3	0	.	.
COc1ccc(N2CCN(C3CC(=O)NC3=O)CC2)cc1 (configuration not stated)	19	6.3*	12	0	2	11
Cc1nnc2c(N3CCN(c4ccccn4)CC3)nc3ccccc3n12	-6	6.2*	1	0	0	-2
CCOc1ccccc1CN1CCC(C(=O)NCc2ccc(C)cc2)CC1	21	0	5	0	.	.
Oc1ccc(-c2cnn3c(NCc4ccc(F)cc4)ccnc23)cc1	6	6.5*	-26	0	1	2
C/C=C/C(=O)N1c2ccc(OC)cc2C(C)=CC1(C)C	7	-1	-4	0	.	.
Cc1nn2cnc3sc4c(c3c2nc1=O)CCC(C(C)(C)C)C4 (configuration not stated)	-1	7.0*	-8	0	0	-4
CC(=O)N1CCCN(c2nc3cc(C)cc(C)c3cc2C#N)CC1	13	7.2*	11	0	-1	0
CCCNC(=O)CCCn1ncn2c(cc3occc32)c1=O	-6	2	-36	0	.	.
O=c1[nH]c(SCc2ccc(Br)cc2)nc2c1cnn2-c1ccc(F)cc1	0	1	-3	0	.	.
COCCOC(=O)C1=C(C)NC2=C(C(=O)CC(C)(C)C2)C1c1ccc(Cl)c(Cl)c1 (configuration not stated)	-3	1	12	0	.	.
CC(C)CCn1c(=O)c2sccc2n2c(CCCC(=O)NC3CC3)nnc12	4	5.0*	6	0	1	1
O=C(N/N=C/c1cc([N+](=O)[O-])ccc1O)N/N=C/c1cc([N+](=O)[O-])ccc1O	-1	1	0	0	.	.
Cc1cccnc1NS(=O)(=O)c1ccc(CN2C(=O)c3cccnc3C2=O)cc1	10	6.0*	-3	0	0	2
COCCCNC(=O)Cc1cn(C)c2ccccc12	-8	0	-5	0	.	.
SMILES	MITF inh	GPR151 ag	TEAD-YAP inh	FBW7 act	GPR151 confirm	GPR119 counter
O=C(c1oc2ccccc2c1N1CCCCC1)N1CCCCC1	0	5.0*	10	0	-1	0
COc1ccc(-c2noc(-c3cccs3)n2)cc1	-2	-7	17	0	.	.
Cc1cc(/C=C2\C(=O)NC(=S)N(c3ccc(F)cc3)C2=O)c(C)n1C1CC1	7	5.3*	-5	0	-1	-3
CCOc1ccc2c(c1)c(=O)c(C(=O)c1ccccc1)cn2CC(=O)Nc1ccccc1	14	6.3*	-5	0	0	1
CC1CCN(C(=O)N2c3ccccc3Sc3ccccc32)CC1	12	1	-4	0	.	.
CCCNC(=O)c1cc(NCc2ccc3c(c2)OCO3)nc2ccccc12	-4	0	-1	0	.	.

High-throughput results from PubChem.
